KCNQ2 enhance – potentiators of rat KCNQ2 potassium channel. hit rate 0.54% among 310,000. AID 2239, 2010. CHO-K1 KCNQ2, FluxOR thallium flux fluorescence; stronger effect = higher value. Potassium voltage-gated channel subfamily KQT member 2 (Rattus norvegicus), O88943. B-score at 10 µM;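 active = fluorescence ratio B-score at least 3 SD of library B-scores, with initial fluorescence B-score within 3 of them, cut at about 5.3 in these data; same plate scores as AID 2156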;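 note: B-score of peak minus minimum over baseline fluorescence ratio after K+ and Tl+ stimulus; positive B-score means potentiation of KCNQ2 with more thallium influx and brighter signal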
Target sequence (O88943 whole entry, looked up): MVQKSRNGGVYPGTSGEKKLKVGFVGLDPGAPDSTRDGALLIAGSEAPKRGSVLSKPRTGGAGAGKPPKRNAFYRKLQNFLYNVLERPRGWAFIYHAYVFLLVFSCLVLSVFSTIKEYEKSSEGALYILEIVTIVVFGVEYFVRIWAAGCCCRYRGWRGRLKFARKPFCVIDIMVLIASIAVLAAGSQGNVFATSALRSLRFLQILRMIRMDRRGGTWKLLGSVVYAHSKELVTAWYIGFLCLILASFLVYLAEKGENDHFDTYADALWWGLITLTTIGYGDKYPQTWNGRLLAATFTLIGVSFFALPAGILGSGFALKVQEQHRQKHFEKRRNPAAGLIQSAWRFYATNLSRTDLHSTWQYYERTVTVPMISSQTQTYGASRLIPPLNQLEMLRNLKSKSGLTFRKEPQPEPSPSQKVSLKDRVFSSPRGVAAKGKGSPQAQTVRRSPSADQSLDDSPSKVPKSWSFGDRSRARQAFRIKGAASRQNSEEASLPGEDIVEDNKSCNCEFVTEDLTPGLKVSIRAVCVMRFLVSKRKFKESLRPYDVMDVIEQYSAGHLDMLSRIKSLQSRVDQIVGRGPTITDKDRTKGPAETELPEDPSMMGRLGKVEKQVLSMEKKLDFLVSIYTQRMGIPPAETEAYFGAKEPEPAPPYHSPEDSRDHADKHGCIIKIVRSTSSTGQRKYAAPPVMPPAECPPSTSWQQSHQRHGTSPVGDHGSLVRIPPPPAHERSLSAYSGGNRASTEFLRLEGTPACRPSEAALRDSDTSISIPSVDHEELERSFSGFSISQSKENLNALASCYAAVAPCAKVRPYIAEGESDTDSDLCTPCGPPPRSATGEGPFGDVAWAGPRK
KCNQ2 inh – rat KCNQ2 potassium channel inhibitors, primary screen, cell-based, CHO-K1, FluxOR thallium flux, B-score | Potassium voltage-gated channel subfamily KQT member 2 (Rattus norvegicus), O88943 | 20 min; stronger effect = lower value | B-score at 10 µM | hit rate 1.1% among 310,000 | AID 2156, 2009;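 active = fluorescence ratio B-score at most minus 3 library SDs, with starting brightness B-score within 2 library SDs, cut at about -5.5 in these data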
Kir21 confirm – mouse Kir2.1 channel blockers, retest, confirmation, cell-based, FluxOR thallium flux, duplicate; shares compounds with KCNQ2 enhance; Kir2.1-expressing cells, FluxOR thallium flux fluorescence; stronger effect = lower value; Tl flux remaining, % of negative control (stronger effect = lower value), % at 10 µM; hit rate 41% among 2,300; AID 2032, 2009;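 active = Primary-screen hit whose thallium flux fell at least 3 control SD below untreated wells in both duplicates, with normal baseline fluorescence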;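 note: 0% = blank wells without stimulus and 100% = stimulated no-compound controls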
HEK293 ctr – counter-screen for Kir2.1 inhibitors: effect in parental HEK293 cells; shares compounds with KCNQ2 enhance; FluxOR thallium flux fluorescence; 0% = unstimulated blank wells; FluxOR signal as % of negative control (100 = no effect), % at 10 µM; hit rate 19% among 2,300; AID 2105;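 active = dye signal at least 3 control SD above or below untreated wells in both duplicates, raw fluorescence within 3, either direction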;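 note: percent is based on the flux ratio of peak minus minimum fluorescence over baseline F0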
CHO-K1 Tl ctr – nonspecific thallium flux increase in parental CHO-K1, confirmation, counter-screen for KCNQ2 potentiator project, cell-based, FluxOR thallium flux, duplicate. activity increase over 3SD of controls, % at 10 µM. parental CHO-K1 cells, FluxOR thallium flux fluorescence; zero = vehicle mean+3SD, 100% = vehicle-minus-blank window. AID 2282, 2010. shares compounds with KCNQ2 enhance. hit rate 43% among 1,200;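 active = signal rise of at least 3 SD above the untreated control mean, in both duplicate wells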;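 note: counter screen of KCNQ2 potentiator hits so any rise reflects channel-independent effects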
KCNQ1 sel pot – human KCNQ1 channel potentiation off-target, confirmation, selectivity assay for KCNQ2 potentiator project, cell-based, CHO, FluxOR thallium flux; shares compounds with KCNQ2 enhance; CHO KCNQ1 stable, FluxOR thallium flux fluorescence; beyond 3SD, as % of vehicle-control signal; activation over 3SD threshold, % at 10 µM; hit rate 28% among 1,200; AID 2283, 2010;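 active = fluorescence ratio rise of at least 3 SD of vehicle wells above their mean, in both replicate wells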;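 note: 0% = vehicle mean plus 3 SD and 100% = vehicle minus unstimulated blank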
KCNQ2 pot conf – rat KCNQ2 channel potentiators, confirmation, cell-based, CHO, FluxOR thallium flux, duplicate. CHO-KCNQ2 cells, FluxOR thallium flux fluorescence. shares compounds with KCNQ2 enhance. hit rate 68% among 1,200. potentiation, less the hit threshold, % at 10 µM;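 active = fluorescence ratio rising 3 SD or more over the vehicle control mean in both replicates, plus primary screen hit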;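 note: peak minus minimum thallium fluorescence divided by baseline after K/Tl stimulus; 0% = vehicle mean plus 3 SD and 100% = vehicle minus unstimulated blank difference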
Kir2-1 sel – mouse Kir2.1 channel activation off-target, confirmation, selectivity assay for KCNQ2 potentiator project, cell-based, HEK293, FluxOR thallium flux; shares compounds with KCNQ2 enhance; HEK293 Kir2.1, FluxOR thallium flux fluorescence; activity over 3SD threshold, % at 10 µM; hit rate 2% among 1,200; AID 2345, 2010;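 active = fluorescence ratio rise of at least 3 SD above the vehicle-control mean, seen in both replicates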;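 note: 0% = vehicle mean plus 3 SD and 100% = vehicle minus no-stimulus blank window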
KCNQ2 W236L pot – potentiators of retigabine-insensitive KCNQ2 W236L, mechanism study for KCNQ2 potentiator project, cell-based, rat KCNQ2 W236L, CHO, automated patch clamp; current increase over 3SD of negative controls (%), stronger effect = higher value, % at 25 µM; shares compounds with KCNQ2 enhance; AID 2558, 2010; automated patch clamp current; hit rate 10% among 940;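 active = current increase at least 3 SD of the untreated controls above them in both duplicate recordings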
Numbers without * were called inactive; i = inactive; nt = no result given. Only some compounds are listed: those with a hit (about 1.6% of all), similar ones and a draw of the others.

SMILES	KCNQ2 enhance	KCNQ2 inh	Kir21 confirm	HEK293 ctr	CHO-K1 Tl ctr	KCNQ1 sel pot	KCNQ2 pot conf	Kir2-1 sel	others
COc1ccc(NC(=O)c2cc(S(=O)(=O)N3CCc4ccccc43)cn2C)cc1OC	nt	i	nt	nt	nt	nt	nt	nt
Cc1nc(N2CCN(Cc3ccccc3)CC2)c(C#N)c2c1COC(C)(C)C2	nt	i	60.0%*	i	nt	nt	nt	nt
CC(C)[C@@H]1CC[C@@H](C)C[C@H]1OC(=O)C[n+]1cc(-c2ccc(Cl)cc2)n2c1CCCCC2	nt	i	25.0%*	i	nt	nt	nt	nt
O=C(Nc1ncc([N+](=O)[O-])s1)c1cccc([N+](=O)[O-])c1	1.85	i	nt	nt	nt	nt	nt	nt
C/C(=C\C(=O)c1ccccc1)NNC(=O)c1ccc(Cl)cc1	17.6*	i	i	i	-14.0	-14.4	-5.0	-45.3	KCNQ2 W236L pot=i
CCCNC(=O)c1ccccc1NC(=O)c1ccccc1N(C)S(=O)(=O)c1ccccc1	nt	i	nt	nt	nt	nt	nt	nt
CC(C)[C@@H](C(=O)NC1CCN(Cc2ccccc2)CC1)N1C(=O)N2CCc3c([nH]c4ccccc34)[C@@]2(C)C1=O	nt	i	nt	nt	nt	nt	nt	nt
COc1ccc(-c2nc(CS(=O)CC(=O)NC(C)CCc3ccccc3)c(C)o2)cc1OC (configuration not stated)	0.15	i	nt	nt	nt	nt	nt	nt
CC(C)CC(=O)NC(=S)Nc1nc(-c2cccc3ccccc23)cs1	8.41*	i	i	i	3.5*	9.8*	-11.0	-19.9
O=C(Nc1nnc(-c2ccc3c(c2)CCCC3)o1)c1ccc(Cl)cc1Cl	8.92*	i	i	255.0%*	-12.0	69.1*	15.3*	-30.6	KCNQ2 W236L pot=i
O=c1c2ccccc2sc2ccc(C#CC3(O)CCCCC3)cc12	nt	i	nt	nt	nt	nt	nt	nt
CCOC(=O)c1c(NC(=O)CN2CCCc3ccccc32)sc(C)c1C	nt	i	nt	nt	nt	nt	nt	nt
CC(C)c1ccc(S(=O)(=O)NC2CCS(=O)(=O)C2)cc1 (configuration not stated)	nt	i	nt	nt	nt	nt	nt	nt
CCc1nc(SCC(=O)N2CCN(c3ccccc3)CC2)c2oc3ccccc3c2n1	nt	i	nt	nt	nt	nt	nt	nt
NC(=O)C1=C[C@@H](C2CCCCC2)C[C@@H](OCc2ccc(CO)cc2)O1	0.75	i	52.0%*	i	nt	nt	nt	nt
Cc1ccnc(NCc2ccccc2O)c1	1.18	i	nt	nt	nt	nt	nt	nt
COc1cccc(-c2nnc(Nc3nc4c(F)cccc4s3)o2)c1	9.74*	i	i	234.5%*	-7.0	36.6*	28.7*	-21.6	KCNQ2 W236L pot=i
COc1ccc(/C=C/C(=O)NCC(=O)N2CCC(N(C)CCN3CCOCC3)CC2)cc1OC	0.67	i	nt	nt	nt	nt	nt	nt
Cc1cc(C(F)(F)F)nc(SCC(=O)Nc2ccccc2)n1	0.13	i	nt	nt	nt	nt	nt	nt
COc1cccc(-c2nn(-c3ccccc3)cc2C(=O)O)c1	0.55	i	nt	nt	nt	nt	nt	nt
Cc1nc(N2CCC(C)CC2)c2c(C)c(C(=O)Nc3ccc(C)c(F)c3)sc2n1	nt	i	nt	nt	nt	nt	nt	nt
CCCOc1ccc(CSC(=N)N)cc1C(=O)OC	2.12	i	nt	nt	nt	nt	nt	nt
Cc1ccc(-n2c(SCC(=O)N(C)C)nnc2-c2ccco2)cc1	1.35	i	nt	nt	nt	nt	nt	nt

From PubChem BioAssay
